The target of assay [1] is Estrogen receptor beta (Homo sapiens) (UniProt Q92731). Put plainly: OT_ER_ERbERb_0480: Odyssey Thera (OT) 8-hour HEK293T Protein-Complementation Assay for Estrogen Receptor-beta/-beta Homodimer (AID 2283357).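 Also: active means signal gain over DMSO baseline.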 A digest of the protocol:
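Fluorescence intensity, nuclear for agonists and nuclear plus cytoplasmic for antagonists, was quantified by laser scanning cytometry versus vehicle after 8 h treatment. The cells were HEK293T stably carrying ER beta LBD fragment-complementation partners.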

The target of assay [2] is Retinoic acid receptor alpha (Homo sapiens) (UniProt P10276). As to the kind of experiment: NVS_NR_hRARa_Agonist: NovaScreen (NVS) Nuclear Receptor Binding Assay for human Retinoic Acid Alpha Receptor Agonism (RAR) (AID 2283361). A digest of the protocol: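 Cell-free TR-FRET binding readout with extracted receptor protein, read 2 hours after dosing; gain-of-signal fitted relative to DMSO. Screened in duplicate at 25 uM, actives then run in concentration-response.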
Retinoic acid receptor alpha (Homo sapiens), sequence (P10276 whole entry, looked up): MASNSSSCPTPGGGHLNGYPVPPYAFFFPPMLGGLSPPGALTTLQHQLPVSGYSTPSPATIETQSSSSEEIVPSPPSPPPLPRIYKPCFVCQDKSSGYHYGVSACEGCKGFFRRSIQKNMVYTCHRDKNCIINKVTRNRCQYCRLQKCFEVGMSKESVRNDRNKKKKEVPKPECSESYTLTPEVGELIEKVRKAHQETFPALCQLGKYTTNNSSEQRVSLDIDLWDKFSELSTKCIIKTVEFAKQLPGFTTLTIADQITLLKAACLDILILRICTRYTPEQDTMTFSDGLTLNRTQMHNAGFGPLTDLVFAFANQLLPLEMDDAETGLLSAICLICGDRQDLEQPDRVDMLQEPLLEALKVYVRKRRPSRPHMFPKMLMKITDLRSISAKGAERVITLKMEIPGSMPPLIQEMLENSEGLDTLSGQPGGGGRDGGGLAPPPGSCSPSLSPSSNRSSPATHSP

Assay [3] has as its target human Thyroid Receptor Alpha (TRa), THRA (gene 7067) (UniProt P10827). Put plainly: NVS_NR_hTRa_Antagonist: NovaScreen (NVS) Nuclear Receptor Binding Assay for human Thyroid Receptor Alpha Antagonism (TRa) (AID 2283362). A digest of the protocol: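 Cell-free binding assay on extracted receptor protein, read 1 h after chemical dosing by AlphaLISA chemiluminescence; loss of signal relative to DMSO baseline marks antagonism. Primary screen ran in duplicate at 25 uM, with concentration series for actives.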

The target in assay [4] is Nuclear receptor subfamily 1 group I member 2 (Homo sapiens) (UniProt O75469). As to the kind of experiment: NVS_NR_hPXR: NovaScreen (NVS) Nuclear Receptor Binding Assay for human Pregnane X Receptor (PXR) (AID 2283365).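 Also: a drop in FRET signal versus DMSO baseline means the compound binds.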 A digest of the protocol: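 Cell-free binding assay with extracted human PXR protein, read by TR-FRET 2 h after dosing; loss of signal relative to DMSO baseline indicates binding. Primary screen at 25 uM in duplicate, actives retested in concentration series.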
Nuclear receptor subfamily 1 group I member 2 (Homo sapiens), sequence (O75469 whole entry, looked up): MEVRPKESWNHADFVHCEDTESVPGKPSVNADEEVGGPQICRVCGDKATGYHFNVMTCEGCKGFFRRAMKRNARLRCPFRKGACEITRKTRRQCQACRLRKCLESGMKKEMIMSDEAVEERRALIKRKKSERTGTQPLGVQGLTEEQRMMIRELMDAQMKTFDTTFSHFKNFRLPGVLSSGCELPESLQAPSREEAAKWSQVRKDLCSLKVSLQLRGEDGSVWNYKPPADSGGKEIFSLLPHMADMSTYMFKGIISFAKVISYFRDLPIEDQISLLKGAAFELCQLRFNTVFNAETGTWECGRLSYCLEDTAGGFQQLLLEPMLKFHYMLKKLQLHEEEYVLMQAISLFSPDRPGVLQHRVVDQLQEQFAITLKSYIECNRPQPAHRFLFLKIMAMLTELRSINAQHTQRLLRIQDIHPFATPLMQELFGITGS

The target of assay [5] is Retinoic acid receptor alpha (Homo sapiens) (UniProt P10276). Put plainly: NVS_NR_hRAR_Antagonist: NovaScreen (NVS) Nuclear Receptor Binding Assay for human Retinoic Acid Alpha Receptor Antagonism (RAR) (AID 2283358). A digest of the protocol:
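Cell-free TR-FRET binding assay with extracted human RARalpha in antagonist mode, read 2 h after dosing. Loss of signal was fitted relative to DMSO; the primary screen used 25 uM in duplicate, with concentration series on follow-up.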

The target in assay [6] is rat Androgen Receptor (AR), Ar (gene 24208) (UniProt P15207). Put plainly: NVS_NR_rAR: NovaScreen (NVS) Nuclear Receptor Binding Assay for rat Androgen Receptor (AR) (AID 2283366). Put shortly: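 Cell-free radioligand binding on extracts of prostate from testosterone-pretreated rats, read by filter-based scintillation counting 18 h after dosing. Loss of bound signal fitted positively versus DMSO; primary screen in duplicate at 25 uM, actives followed up in concentration series.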
rat Androgen Receptor (AR), Ar (gene 24208), sequence (P15207 whole entry, looked up): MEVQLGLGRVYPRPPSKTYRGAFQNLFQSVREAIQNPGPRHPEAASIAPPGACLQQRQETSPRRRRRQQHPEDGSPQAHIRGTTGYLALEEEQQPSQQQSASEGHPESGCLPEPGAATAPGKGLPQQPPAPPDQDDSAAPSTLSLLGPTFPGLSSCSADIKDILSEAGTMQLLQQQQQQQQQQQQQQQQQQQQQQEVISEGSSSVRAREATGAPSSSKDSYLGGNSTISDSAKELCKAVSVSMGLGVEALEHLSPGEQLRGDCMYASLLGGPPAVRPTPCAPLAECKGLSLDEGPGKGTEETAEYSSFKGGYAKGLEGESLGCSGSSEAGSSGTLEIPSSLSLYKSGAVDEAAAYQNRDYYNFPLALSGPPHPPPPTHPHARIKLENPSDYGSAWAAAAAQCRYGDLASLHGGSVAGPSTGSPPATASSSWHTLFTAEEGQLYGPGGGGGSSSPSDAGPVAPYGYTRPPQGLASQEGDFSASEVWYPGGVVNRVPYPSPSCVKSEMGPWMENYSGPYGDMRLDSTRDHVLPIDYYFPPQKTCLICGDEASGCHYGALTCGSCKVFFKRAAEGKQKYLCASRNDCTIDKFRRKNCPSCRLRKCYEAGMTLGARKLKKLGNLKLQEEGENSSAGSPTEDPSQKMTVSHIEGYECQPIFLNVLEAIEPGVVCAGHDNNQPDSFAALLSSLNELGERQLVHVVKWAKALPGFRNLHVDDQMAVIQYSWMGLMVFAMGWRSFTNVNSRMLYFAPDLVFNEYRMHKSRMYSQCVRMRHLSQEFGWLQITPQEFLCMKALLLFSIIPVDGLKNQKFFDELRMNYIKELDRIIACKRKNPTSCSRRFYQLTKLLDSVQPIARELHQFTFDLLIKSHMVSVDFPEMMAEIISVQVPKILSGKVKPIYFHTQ

Assay [7] addresses human Peroxisome Proliferator-activated Receptor alpha (PPARa), PPARA (gene 5465) (UniProt Q07869). Put plainly: NVS_NR_hPPARa: NovaScreen (NVS) Nuclear Receptor Binding Assay for human Peroxisome Proliferator-activated Receptor alpha (PPARa) (AID 2283359).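 Also: activity means loss of TR-FRET signal versus DMSO baseline.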 Put shortly:
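Cell-free TR-FRET binding assay with extracted PPARα protein, read 1 h after dosing. Primary screen in duplicate at 25 uM, with actives retested in concentration series. Loss of signal versus DMSO.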

Molecules are shown by their SMILES. “And” between values parts separate entries of the source, which are not always exact repeats. Equal entries are not always repeated. Results filed as inconclusive are left out. Some compounds were tested as several samples or in several runs, with calls that do not always agree. The source made the active and inactive calls. The calls were made as follows: active = hit-call score of the fitted dose curve at least 0.9, where 1 is the maximum; inconclusive = response in the unintended direction; inactive = score below 0.9.

human Thyroid Receptor Alpha (TRa), THRA (gene 7067), sequence (P10827 whole entry, looked up): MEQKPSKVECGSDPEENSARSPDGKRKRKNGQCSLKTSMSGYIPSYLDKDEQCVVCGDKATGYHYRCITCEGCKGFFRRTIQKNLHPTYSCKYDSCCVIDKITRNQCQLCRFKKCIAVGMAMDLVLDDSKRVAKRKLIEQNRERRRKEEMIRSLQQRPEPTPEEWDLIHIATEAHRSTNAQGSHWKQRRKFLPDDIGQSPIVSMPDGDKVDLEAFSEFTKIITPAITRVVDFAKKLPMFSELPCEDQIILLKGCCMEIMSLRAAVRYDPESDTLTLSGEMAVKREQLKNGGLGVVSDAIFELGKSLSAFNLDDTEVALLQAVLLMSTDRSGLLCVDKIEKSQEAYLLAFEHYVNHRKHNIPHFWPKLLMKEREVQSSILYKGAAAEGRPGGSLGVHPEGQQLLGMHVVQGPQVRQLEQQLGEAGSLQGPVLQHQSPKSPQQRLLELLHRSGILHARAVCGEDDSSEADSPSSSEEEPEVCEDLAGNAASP
human Peroxisome Proliferator-activated Receptor alpha (PPARa), PPARA (gene 5465), sequence (Q07869 whole entry, looked up): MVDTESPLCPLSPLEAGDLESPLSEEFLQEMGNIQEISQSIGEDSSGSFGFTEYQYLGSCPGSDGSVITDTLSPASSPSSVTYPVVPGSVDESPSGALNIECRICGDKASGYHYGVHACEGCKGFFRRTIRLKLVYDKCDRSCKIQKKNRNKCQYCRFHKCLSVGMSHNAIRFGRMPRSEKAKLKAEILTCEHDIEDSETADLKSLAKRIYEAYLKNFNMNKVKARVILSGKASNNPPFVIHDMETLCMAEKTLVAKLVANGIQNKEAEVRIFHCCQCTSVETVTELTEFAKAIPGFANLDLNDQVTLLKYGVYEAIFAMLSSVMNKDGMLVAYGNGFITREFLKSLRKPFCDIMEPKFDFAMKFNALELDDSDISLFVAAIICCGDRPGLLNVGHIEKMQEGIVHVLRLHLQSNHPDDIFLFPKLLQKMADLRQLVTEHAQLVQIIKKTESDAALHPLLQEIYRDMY
Estrogen receptor beta (Homo sapiens), sequence (Q92731 whole entry, looked up, the tested form may be a part): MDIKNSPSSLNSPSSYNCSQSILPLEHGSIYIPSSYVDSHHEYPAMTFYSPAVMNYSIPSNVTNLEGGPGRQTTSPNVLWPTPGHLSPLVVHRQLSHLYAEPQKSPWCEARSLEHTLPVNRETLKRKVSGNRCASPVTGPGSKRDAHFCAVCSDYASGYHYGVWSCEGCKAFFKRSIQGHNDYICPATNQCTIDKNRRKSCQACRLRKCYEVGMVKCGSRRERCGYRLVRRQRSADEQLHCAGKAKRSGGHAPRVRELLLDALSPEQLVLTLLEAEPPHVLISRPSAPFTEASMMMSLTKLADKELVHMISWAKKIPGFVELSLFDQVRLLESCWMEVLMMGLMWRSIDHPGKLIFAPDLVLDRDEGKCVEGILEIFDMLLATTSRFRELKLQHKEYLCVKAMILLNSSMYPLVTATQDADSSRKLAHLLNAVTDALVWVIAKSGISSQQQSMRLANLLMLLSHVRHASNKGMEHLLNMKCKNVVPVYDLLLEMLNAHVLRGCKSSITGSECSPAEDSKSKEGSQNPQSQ

For `C#C[C@]1(O)CC[C@H]2[C@@H]3CCC4=CC(=O)CC[C@@H]4[C@H]3CC[C@@]21C`, the AC50 (usually the concentration at which the activity in the assay is half-maximal) in assay [1] is 25.7 µM (active) and 31.6 µM (active) and 17.8 µM (active). For the same molecule, the call in assay [1], in assay [2], in assay [3] and in assay [4] was inactive.

As for `CCCCCCCCCCCCc1ccccc1S(=O)(=O)O`, the molecule was classed as inactive in assay [1] and in assay [3]. The results for the AC50 in assay [5] and in assay [6] were 19 µM (active) and 3.66 µM (active), respectively.

For the molecule `CCCCCCCCOC(=O)CCCCCCCCC(=O)OCCCCCCCC`, the call in assay [1] and in assay [7] was inactive.

On to `C[C@@H]1C[C@H]2[C@@H]3CCC4=CC(=O)C=C[C@]4(C)[C@@]3(F)[C@@H](O)C[C@]2(C)[C@@]1(O)C(=O)COP(=O)(O)O`, for which the result in assay [1] was inactive.

In the case of `CC(C)(C)CC(C)(C)c1ccc(O)c(-n2nc3ccccc3n2)c1`, in assay [1], the result was inactive.

With `CCCCCCC(=O)O`, the result in assay [1] was inactive.

`OCCC(F)(F)C(F)(F)C(F)(F)C(F)(F)C(F)(F)C(F)(F)C(F)(F)C(F)(F)F`: the result in assay [1] was inactive.

Turning to `OCCC(F)(F)C(F)(F)C(F)(F)C(F)(F)C(F)(F)C(F)(F)F`, the outcome in assay [1] was inactive.

Consider `CCc1nn(C2CCCCC2)c2cc(C3(C#N)CCC(C(=O)O)CC3)ccc12` (stereo not drawn), for which, in assay [1], the result was inactive.

Turning to `CCCOC(=O)c1ccc(O)cc1`, in assay [1], the AC50 was 7.31 µM (active). In assay [7], the molecule was classed as inactive.

As to `c1ccc2c(c1)Cc1ccccc1-2`, the molecule was called inactive in assay [1] and in assay [5].

Take `CCOC(=O)CC(O)(CC(=O)OCC)C(=O)OCC`: the result in assay [1] and in assay [7] was inactive.

Turning to `CN1CCC[C@H]1c1cccnc1`, in assay [1], the molecule was classed as inactive.

With `N#C[C@@H]1CC(F)(F)CN1C(=O)CNC1CC2CCC(C1)N2c1ncccn1` (stereo partly drawn), the result in assay [1] and in assay [5] was inactive.

Turning to `CN(C)C=O`, in assay [1], the call was inactive.

As to `CN1CCN(c2ccccc2/C=C2\SCCN(c3ccc(Cl)c(Cl)c3)C2=O)CC1`, in assay [1], the result was inactive.
